Binding signal data for 14 sequences are collected here from paper PMC5869772, “Quantitative profiling of BATF family proteins/JUNB/IRF hetero-trimers using Spec-seq”.

Common to all, as to test: Spec-seq (EMSA and sequencing of bound and unbound bands); 100 nM BATFx-JUNB, 1 uM dsDNA library, 50 mM K acetate, 20 mM Tris-acetate, 10 mM Mg acetate, 100 ug/ml BSA, pH 7.9, 10% glycerol, 30 min on ice; native 9% PAGE at 4 C; low values mean tight binding
Conditions in all cases: protein: recombinant;recombinant; tags: N-terminal mCherry-TEV, cleaved off;C-terminal 6His; copies: 1;1; dsDNA, one strand shown

Test [1] addresses T1, BATF;JUNB (human;human, UniProt Q16520;P17275 1-125;148-347, |).
T1 sequence 1: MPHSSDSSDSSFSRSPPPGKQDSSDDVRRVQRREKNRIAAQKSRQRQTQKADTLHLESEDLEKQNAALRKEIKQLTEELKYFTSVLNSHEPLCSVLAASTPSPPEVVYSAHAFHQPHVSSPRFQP
T1 sequence 2: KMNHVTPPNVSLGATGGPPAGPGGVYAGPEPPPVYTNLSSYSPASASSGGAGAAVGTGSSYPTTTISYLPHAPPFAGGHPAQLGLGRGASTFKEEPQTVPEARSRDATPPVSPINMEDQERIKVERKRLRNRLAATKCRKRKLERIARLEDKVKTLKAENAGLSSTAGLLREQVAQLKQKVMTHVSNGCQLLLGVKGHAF
The gist of the method:
(§1)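 The protein, at 100 nM, was incubated with 1 μM double-stranded degenerate DNA library for 30 min on ice in NEB Cutsmart buffer with 10% glycerol, then resolved by native 9% PAGE at 4 °C. Excised bound and unbound bands were PCR-barcoded and Illumina-sequenced, and each sequence's relative binding energy in kT is −ln of its bound/unbound read-count ratio.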

The target of test [2] is T2, BATF2 (bZIP);JUNB (human;human, UniProt Q8N1L9;P17275 1-142;148-347, |).
T2 sequence 1: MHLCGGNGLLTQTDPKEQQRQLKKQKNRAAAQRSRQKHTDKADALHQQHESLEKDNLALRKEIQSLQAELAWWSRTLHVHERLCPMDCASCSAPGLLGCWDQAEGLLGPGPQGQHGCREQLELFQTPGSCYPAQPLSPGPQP
T2 sequence 2: T1 sequence 2
The gist of the method: as §1

Test [3] concerns the target T3, BATF3;JUNB (human;human, UniProt Q9NR55;P17275 1-127;148-347, |).
T3 sequence 1: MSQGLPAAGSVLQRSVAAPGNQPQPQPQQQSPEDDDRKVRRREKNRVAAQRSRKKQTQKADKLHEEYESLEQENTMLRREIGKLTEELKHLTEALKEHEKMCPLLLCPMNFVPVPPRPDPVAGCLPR
T3 sequence 2: T1 sequence 2
The gist of the method:
as §1

As to “GATAGTCTCATTTTCACCCCGTGAAATGACTAAATTGTTCCATTACAGTATCTGT”, the binding signal in test [1] is -0.125 kT; in test [2], 0.513 kT; in test [3] it was 0.0877 kT.
As for “GATAGTCTCATTTTCACCCCGTGAAAATCAGTCATTGTTCCATTACAGTATCTGT”, the binding signal was -0.547 kT in test [1], 0.0501 kT in test [2] and -0.272 kT in test [3].
In the case of “GATAGTCTCATTTTCACCCCGTGAAATGACGCATTTGTTCCATTACAGTATCTGT”, the values for the binding signal in test [1], in test [2] and in test [3] were -0.475 kT, 0.109 kT and -0.479 kT, respectively.
Regarding “GATAGTCTCATTTTCACCCCGTGAAACTGTGTCATTGTTCCATTACAGTATCTGT”, the binding signal in test [1] is -0.318 kT; in test [2], 0.116 kT; in test [3], -0.22 kT.
For the sequence “GATAGTCTCATTTTCACCCCGTGAAACGACTCATTTGTTCCATTACAGTATCTGT”, the binding signal was -0.317 kT in test [1], 0.616 kT in test [2] and 0.267 kT in test [3].
The matching figures for “GATAGTCTCATTTTCACCCCGTGAAATGAGGTCATTGTTCCATTACAGTATCTGT”: -0.348 kT, 0.096 kT and -1.09 kT.
Consider “GATAGTCTCATTTTCACCCCGTGAAATGACGCCATTGTTCCATTACAGTATCTGT”, for which the binding signal in test [1] is -0.429 kT; in test [2], 0.257 kT; in test [3] it was -0.802 kT.
As for “GATAGTCTCATTTTCACCCCGTGAAATGACGGCATTGTTCCATTACAGTATCTGT”, the binding signal is -0.148 kT in test [1], 0.419 kT in test [2] and -0.439 kT in test [3].
With “GATAGTCTCATTTTCACCCCGTGAAATGACACATTTGTTCCATTACAGTATCTGT”, the results for the binding signal in test [1], in test [2] and in test [3] were -0.137 kT, 0.424 kT and 0.0792 kT, respectively.
On to “GATAGTCTCATTTTCACCCCGTGAAATGACGCAATTGTTCCATTACAGTATCTGT”, for which the binding signal in test [1] is -0.574 kT; in test [2], -0.276 kT; in test [3], -1.27 kT.
The matching figures for “GATAGTCTCATTTTCACCCCGTGAAAGTAAGTCATTGTTCCATTACAGTATCTGT”: -0.0818 kT, 0.203 kT and -0.041 kT.
On to “GATAGTCTCATTTTCACCCCGTGAAATGAGTAACTTGTTCCATTACAGTATCTGT”, for which the results for the binding signal in test [1], in test [2] and in test [3] were -0.237 kT, 0.714 kT and 0.295 kT, respectively.
The matching figures for “GATAGTCTCATTTTCACCCCGTGAAATGACGTGATTGTTCCATTACAGTATCTGT”: -0.588 kT, -0.181 kT and -1.06 kT.
For the sequence “GATAGTCTCATTTTCACCCCGTGAAATGACTCACTTGTTCCATTACAGTATCTGT”, the binding signal was -0.778 kT in test [1], -0.378 kT in test [2] and -0.943 kT in test [3].
